MCF10A rerep – inducers of DNA re-replication in MCF 10A breast cells | MCF 10A DNA re-replication, Hoechst nuclear intensity, 48 h | Potency, µM (titrated, usually from 46.1 µM), most hits filed as activators | 2.9% of 350,000 active | AID 624296; also: nearly all actives have a fitted effect of over 50% in size
Chronic BCR inh – chronic active BCR signaling inhibition; Potency, µM (doses to about 46.1 µM), usual class: inhibitors; 0.05% of 340,000 active; ABC-DLBCL IkBa-CBG/CBR reporter, luminescence ratio, 4 h; active = well fitted inhibition curve with a large enough effect in the signal ratio, with a control signal flat, not every such curve was filed as active; inconclusive = small, poorly fitted or top-dose-only effect, or effect the other way, or a change in a side signal; the % refers to the signal ratio
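Doxycycline induced both beetle luciferases in TMD8 lymphoma cells; IKK-driven degradation limits the IkappaBalpha-fused green signal, while red luminescence normalises for cell number and nonspecific effects. Compounds tested up to 46 uM, 4 hrs.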
RORg inh – inhibitors of mouse ROR gamma transcriptional activity | P51450 | Drosophila S2 Gal4-RORgamma UAS-luciferase reporter, 20 h | Potency, µM (series often up to 53.6 µM), most hits filed as inhibitors | 5.4% of 310,000 active; also: nearly all actives have a fitted effect of over 60% in size
Target sequence (P51450 whole entry, looked up, the tested form may be a part): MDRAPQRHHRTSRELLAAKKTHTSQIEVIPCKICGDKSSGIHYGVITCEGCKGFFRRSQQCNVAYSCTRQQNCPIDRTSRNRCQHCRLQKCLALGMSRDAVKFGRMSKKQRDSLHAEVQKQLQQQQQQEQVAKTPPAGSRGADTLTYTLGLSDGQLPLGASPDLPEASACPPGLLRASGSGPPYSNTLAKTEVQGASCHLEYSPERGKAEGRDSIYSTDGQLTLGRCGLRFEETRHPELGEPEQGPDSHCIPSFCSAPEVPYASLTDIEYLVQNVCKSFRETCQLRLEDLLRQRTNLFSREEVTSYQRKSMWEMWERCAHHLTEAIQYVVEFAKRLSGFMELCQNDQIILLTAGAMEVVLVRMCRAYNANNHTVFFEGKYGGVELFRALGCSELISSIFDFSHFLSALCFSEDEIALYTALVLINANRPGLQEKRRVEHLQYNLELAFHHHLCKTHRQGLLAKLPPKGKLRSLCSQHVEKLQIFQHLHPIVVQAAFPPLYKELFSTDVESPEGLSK
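Stably transfected Drosophila Schneider cells are the test system, with ROR gamma fused to Gal4 and luciferase under UAS control; luminescence is read after 20 hr of 700 uM copper sulfate induction at ambient temperature.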
Gal4-VP16 FLuc – inhibits Gal4-VP16 luciferase reporter, ROR gamma counter-screen; Potency, µM (highest dose often 53.6 µM), usual class: inhibitors; Drosophila S2 Gal4-VP16 UAS-luciferase, luminescence, 20 h; 3.5% of 310,000 active;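 also: Gal4-VP16 expression switched on by copper sulfate through the metallothionein promoter; nearly all actives have a fitted effect of over 50% in size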
SW480 rerep – induces DNA re-replication in SW480 colon adenocarcinoma cells; SW480 DNA re-replication, Hoechst DNA content imaging, 48 h; 1.8% of 340,000 active; Potency, µM (doses to about 46.1 µM), hits mostly activators; also: nearly all actives have a fitted effect of over 55% in size
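Image-based DNA-content assay: after two days of treatment, nuclei were labelled with the DNA dye Hoechst and imaged, and hits were compounds raising the count of nuclei showing high fluorescence intensity.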
Giardia kill – kills Giardia lamblia | Giardia lamblia trophozoite viability | activity change, % at 7.66 µM, hits read low | 0.15% of 340,000 active | AID 540267; in the data active = activity change below about -80%; inconclusive = between about -30% and that limit;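 also: parasites exposed to compound for two days anaerobically before the ATP read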
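Killing of trophozoites was scored by loss of ATP luminescence after a 48 hrs anaerobic exposure to compounds at 37 deg C, using 100 cells per well.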
Numbers stand for hits; . = inactive; ? = inconclusive; / = no result shown; [ ] = remark or other dose. Most compounds without a hit are left out; they make up all but 8.3% or so of the library. Unless noted, calls follow the shape of the dose curve; as a rule, active = well fitted curve in the direction sought with a large enough effect; inconclusive = small, poorly fitted or top-dose-only effect, or another doubt; inactive = no such curve, though single readings can be large; an effect the other way counts as inactive or inconclusive.

SMILES	MCF10A rerep	Chronic BCR inh	RORg inh	Gal4-VP16 FLuc	SW480 rerep	Giardia kill
COCc1n[nH]c(=S)n1-c1cccc2ccccc12	.	.	?	.	.	.
CNC(=O)COC(=O)c1ccccc1C(=O)c1ccc(Cl)c([N+](=O)[O-])c1	5.8µM	?	.	.	5.8µM	.
Cc1c(NC(=O)c2cc3c(s2)CCCC3)c(=O)n(-c2ccccc2)n1C	.	?	?	.	.[1.84 µM]	.
COc1ccc(CNc2ncnc3cc(OC)c(OC)cc23)cc1	.	.	?	.	.	.
CCC(C)[C@H](NC(=O)NCc1ccc(F)cc1)C(=O)O (some centres undefined)	.	.	.	.	.	.
Cc1cc(OCC(=O)NCCc2cccc(F)c2)c2c(C)cc(=O)oc2c1	.	.	.	.	?	.
CCC1(c2ccccc2)ON(c2c(Br)cccc2Br)C1=O (centres undefined)	12µM	.	/	/	?	.
COc1ccc(NC(=O)COc2ccc(C)c(C)c2)cc1S(=O)(=O)N1CCCCC1	.	.	/	/	.	.
C=CCOc1ccc(C2CC(C)=NN2c2ccccc2)cc1 (centres undefined)	21µM	?	.	.	?	.
NS(=O)(=O)c1ccc(CNC(=O)/C=C/c2c(F)cccc2Cl)cc1	.	.	.	.	?	.
COCCn1c(=N)c(S(=O)(=O)c2ccc(F)cc2)cc2c(=O)n3cccc(C)c3nc21	3.7µM	.	.	.	?	.
Cc1ccnc(NC(=S)NC(=O)c2ccco2)c1	.	?	4.5µM	?	.	.
O=C1CC(N2CCC(O)(c3ccc(Br)cc3)CC2)C(=O)N1c1ccc(Cl)cc1 (centres undefined)	.	.	?	?	.	.
CCN(CC(=O)Nc1ccccc1C(=O)Nc1ccccc1)Cc1nc2ccccc2c(=O)[nH]1	.	.	3.5µM	?	.	.
c1ccc(-c2c(-c3ccccc3)n(Cc3ccco3)c3ncnc(NCCCn4ccnc4)c23)cc1	?	?	.	16µM	.	.
Fc1ccc(Cn2cccc2C2=NC(c3ccccc3)CO2)cc1 (centres undefined)	.	?	.	.	.	.
CCc1nnc(NC(=O)CSc2nnc(CSc3nc(C)cc(C)n3)o2)s1	.	.	5.62µM	12.6µM	.	.
CC(OC(=O)Cc1c[nH]c2ccccc12)C(=O)c1ccccc1 (centres undefined)	.	.	/	/	.	.
CCOC(=O)C1CCN(C(=O)c2sccc2Cl)CC1	.	.	.	.	.	.
CCNS(=O)(=O)c1c(C)cc(C)c(N(C)S(=O)(=O)c2ccccc2)c1C	.	?	.	.	.	.
Cc1ccc(S(=O)(=O)N2CCOCC2)cc1NC(=O)CNCc1ccccc1Cl	?	.	/	/	5.17µM	.
CC(=O)c1ccc2c3c(cc(C)c2c1)CCCC3	21µM	/	/	/	.	.
CN(C)/C=C/C(=O)/C=C/c1cn(-c2ncc(C(F)(F)F)cc2Cl)c2ccccc12	3.7µM	.	?	.	?	.
COCc1cc(C)nc(SCC(=O)Nc2nc(C)cs2)c1C#N	16µM	.	.	.	?	.
C#CCNC(=O)C1=C[C@@H](C)C[C@@H](OCc2ccc(CO)cc2)O1	.	.	.	.	.	.
SMILES	MCF10A rerep	Chronic BCR inh	RORg inh	Gal4-VP16 FLuc	SW480 rerep	Giardia kill
Cc1ccc(C2=NC(=O)/C(=C/c3cc(O)c(O)c(Br)c3)S2)cc1	?	?	.	.	8.2µM	.
COc1ccc(-n2c(CCC(=O)O)ccc2-c2ccccc2)cc1	.	.	.	.	.	.
CC(=O)c1ccc(Nc2ccc(-c3ccccc3C)nn2)cc1	25.9µM	.	.	.	.	.
CCCNC(=O)c1c(N)n(-c2cccc(OC)c2)c2nc3ccccc3nc12	7.31µM	?	.	.	?	.
COc1ccc(CNC(=O)CNC(C)c2ccc(F)cc2)cc1 (centres undefined)	.	.	.	.	.	.
Cc1ccc(C)c(NC(=S)N(CCc2ccncc2)C(C)C)c1	.	.	11µM	.	.	.
NS(=O)(=O)c1ccc(NC(=O)/C=C/c2ccc3c(c2)OCO3)cc1	18.4µM	.	.	.	6.51µM	.
O=C(COC(=O)CNC(=O)c1ccccc1)NCCc1ccccc1	.	.	10µM	.	.	.
C/C(=N\Nc1cccc(Cl)c1)C1(C)N(O)C(C)(C)C(c2ccco2)=[N+]1[O-] (centres undefined)	.	.	.	.	.	.
O=S(=O)(CC(CN1CCOCC1)N1CCOCC1)c1ccccc1 (centres undefined)	.	.	.	.	.	.
CCOc1ccccc1N1CN(C2CCCCC2)CNC1=S	.	.	3.16µM	14.1µM	.	.
Cc1cnc(CN2CCCC(C(=O)c3ccc4c5c(cccc35)CC4)C2)[nH]1 (centres undefined)	?	?	11µM	.	.	.
O=C(OC1CCOC1=O)c1ccccc1C(=O)c1ccc(Cl)c([N+](=O)[O-])c1 (centres undefined)	4.6µM	?	/	/	?	.
Cc1nc2ccccc2c(=O)n1/N=C/c1ccccc1O	.	.	?	?	?	.
Cc1ccc(NC(=S)Nc2ccc3[nH]c(=O)[nH]c3c2)cc1	.	.	10µM	.	.	.
COc1ccc(OC)c(/C=C/C(=O)Nc2cccc(S(=O)(=O)N3CCCC3)c2)c1	23µM	.	.	.	.	.
CC1(C)CC2CC(C)(CN2C(=S)NC(=O)c2ccccc2Cl)C1 (centres undefined)	?	.	1.3µM	1µM	.	.
COc1cnc(-c2ccccn2)nc1Sc1ccccc1	.	?	2.5µM	11µM	?	.
COC1=C(c2ccccc2)C(=O)c2ccccc2C1=O	?	?	.	.	?	.
Cc1ccc2ccc(C(Nc3ccccn3)c3ccccc3)c(O)c2n1 (centres undefined)	.	?	5µM	4.5µM	.	.
COc1ccc(/C=C/c2ccc3c(Br)ccc(O)c3n2)cc1	23µM	?	3.2µM	3.5µM	?	.
CCn1nc(NC(=O)Cc2ccc(OC)cc2)c2cc3cccc(C)c3nc21	4.11µM	?	.	.	?	.
O=C(c1ccc2ccccc2c1)N1CCN(Cc2ccccc2)CC1	.	?	.	.	.	.
C(=C\c1nnc2c3ccccc3ncn12)/c1ccccc1	6.5µM	?	?	?	?	.
CCCCN(C(=O)CCC(=O)Nc1cc(C)on1)C(C(=O)NC1CCCC1)c1ccccc1OCC (centres undefined)	.	.	.	.	.	.
SMILES	MCF10A rerep	Chronic BCR inh	RORg inh	Gal4-VP16 FLuc	SW480 rerep	Giardia kill
COc1ccccc1CC(=O)N1CCN(S(=O)(=O)c2ccccc2F)CC1	.	.	/	/	.	.
CC(=O)c1cccc(Nc2cc(C)nc3ccc(C)cc23)c1	.	.	.	?	.[9.22 µM]	.
O=C(NNC1=Nc2ccccc2SC1)c1ccccc1F	.	?	0.891µM	0.708µM	?	.
COc1ccc(/C=C/c2nc(-c3ccccc3)cc(=O)[nH]2)cc1	?	?	.	.	?	.
S=C1NCN(CCc2ccccc2)CN1	.	.	.	.	.	.
CC(=O)c1cc2c(cc1NC(=O)CCn1cnnn1)OCO2	.	.	.	.	.	.
CC(=O)N(Cc1ccccc1)Cc1nc2sc(C)c(C)c2c(=O)[nH]1	.	?	.	.	.	.

Bioassay records (PubChem BioAssay)
